According to ChEMBL document CHEMBL2218924, “A broad activity screen in support of a chemogenomic map for kinase signalling research and drug discovery” (Biochem J, 2013):

What was measured:
[1] = target: Calcium/calmodulin-dependent protein kinase type 1 (Homo sapiens) (UniProt Q14012); settings: at 10 µM
[2] = target: Calcium/calmodulin-dependent protein kinase type II subunit beta (Homo sapiens) (UniProt Q13554); settings: at 10 µM
[3] = target: Calcium/calmodulin-dependent protein kinase type II subunit gamma (Homo sapiens) (UniProt Q13555); settings: at 1 µM
[4] = target: Calcium/calmodulin-dependent protein kinase type II subunit gamma (Homo sapiens) (UniProt Q13555); settings: at 10 µM
[5] = target: Calcium/calmodulin-dependent protein kinase type II subunit delta (Homo sapiens) (UniProt Q13557); settings: at 1 µM
[6] = target: Calcium/calmodulin-dependent protein kinase type II subunit delta (Homo sapiens) (UniProt Q13557); settings: at 10 µM
[7] = target: T1, Calcium/calmodulin-dependent protein kinase type IV (Homo sapiens) (UniProt Q16566); settings: at 10 µM
T1 sequence (whole entry): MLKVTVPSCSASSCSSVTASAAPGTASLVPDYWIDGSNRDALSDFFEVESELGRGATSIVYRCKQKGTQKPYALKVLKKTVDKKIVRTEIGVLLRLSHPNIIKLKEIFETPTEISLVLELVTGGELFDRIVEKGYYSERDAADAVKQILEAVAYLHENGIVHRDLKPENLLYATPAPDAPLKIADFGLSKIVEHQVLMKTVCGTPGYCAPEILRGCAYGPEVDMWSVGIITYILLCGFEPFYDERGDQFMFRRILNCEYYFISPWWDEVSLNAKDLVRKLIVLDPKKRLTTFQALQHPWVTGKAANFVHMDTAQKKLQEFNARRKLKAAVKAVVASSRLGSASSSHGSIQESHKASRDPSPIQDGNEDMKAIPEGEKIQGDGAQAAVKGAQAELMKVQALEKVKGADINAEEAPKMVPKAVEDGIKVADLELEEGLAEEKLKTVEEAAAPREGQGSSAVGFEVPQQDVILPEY

[8] = target: Death-associated protein kinase 1 (Homo sapiens) (UniProt P53355); settings: at 10 µM
[9] = target: Death-associated protein kinase 2 (Homo sapiens) (UniProt Q9UIK4); settings: at 1 µM
[10] = target: Death-associated protein kinase 2 (Homo sapiens) (UniProt Q9UIK4); settings: at 10 µM
[11] = target: T2, Serine/threonine-protein kinase DCLK2 (Homo sapiens) (UniProt Q8N568); settings: at 1 µM
T2 sequence (whole entry): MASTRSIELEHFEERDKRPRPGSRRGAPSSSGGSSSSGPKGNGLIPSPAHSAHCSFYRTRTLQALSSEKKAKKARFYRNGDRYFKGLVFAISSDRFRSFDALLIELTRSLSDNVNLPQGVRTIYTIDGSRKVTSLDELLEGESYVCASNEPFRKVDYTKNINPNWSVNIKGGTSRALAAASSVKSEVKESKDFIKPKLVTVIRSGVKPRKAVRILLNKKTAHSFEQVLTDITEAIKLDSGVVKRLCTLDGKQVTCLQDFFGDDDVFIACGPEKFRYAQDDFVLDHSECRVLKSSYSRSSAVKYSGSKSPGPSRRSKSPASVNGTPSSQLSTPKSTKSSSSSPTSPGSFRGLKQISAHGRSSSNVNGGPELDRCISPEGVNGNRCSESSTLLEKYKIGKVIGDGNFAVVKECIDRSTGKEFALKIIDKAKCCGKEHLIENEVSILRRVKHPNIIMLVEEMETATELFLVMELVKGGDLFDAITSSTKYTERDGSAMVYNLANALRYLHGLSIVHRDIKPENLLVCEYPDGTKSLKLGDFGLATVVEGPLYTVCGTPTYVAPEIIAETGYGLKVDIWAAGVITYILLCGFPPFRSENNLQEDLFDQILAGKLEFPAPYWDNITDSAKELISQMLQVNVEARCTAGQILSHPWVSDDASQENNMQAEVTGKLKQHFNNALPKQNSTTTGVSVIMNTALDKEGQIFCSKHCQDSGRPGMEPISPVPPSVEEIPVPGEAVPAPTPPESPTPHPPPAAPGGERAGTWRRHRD

[12] = target: T2, Serine/threonine-protein kinase DCLK2 (Homo sapiens); settings: at 10 µM
[13] = target: T3, Serine/threonine-protein kinase 17A (Homo sapiens) (UniProt Q9UEE5); settings: at 1 µM
T3 sequence (whole entry): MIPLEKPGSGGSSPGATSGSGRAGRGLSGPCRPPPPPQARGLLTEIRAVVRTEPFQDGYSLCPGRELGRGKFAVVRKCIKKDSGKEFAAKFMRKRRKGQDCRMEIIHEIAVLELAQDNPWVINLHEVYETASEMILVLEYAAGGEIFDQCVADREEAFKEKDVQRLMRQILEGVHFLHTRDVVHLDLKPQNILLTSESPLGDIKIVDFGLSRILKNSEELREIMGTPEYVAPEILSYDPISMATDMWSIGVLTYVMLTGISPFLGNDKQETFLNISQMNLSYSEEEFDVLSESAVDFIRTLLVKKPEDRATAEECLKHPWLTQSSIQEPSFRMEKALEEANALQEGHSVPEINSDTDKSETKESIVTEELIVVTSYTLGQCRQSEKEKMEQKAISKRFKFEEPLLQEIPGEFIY

[14] = target: Calcium/calmodulin-dependent protein kinase type II subunit beta (Homo sapiens) (UniProt Q13554); settings: at 1 µM
[15] = target: T4, Discoidin domain-containing receptor 2 (Homo sapiens) (UniProt Q16832); settings: at 1 µM
T4 sequence (whole entry): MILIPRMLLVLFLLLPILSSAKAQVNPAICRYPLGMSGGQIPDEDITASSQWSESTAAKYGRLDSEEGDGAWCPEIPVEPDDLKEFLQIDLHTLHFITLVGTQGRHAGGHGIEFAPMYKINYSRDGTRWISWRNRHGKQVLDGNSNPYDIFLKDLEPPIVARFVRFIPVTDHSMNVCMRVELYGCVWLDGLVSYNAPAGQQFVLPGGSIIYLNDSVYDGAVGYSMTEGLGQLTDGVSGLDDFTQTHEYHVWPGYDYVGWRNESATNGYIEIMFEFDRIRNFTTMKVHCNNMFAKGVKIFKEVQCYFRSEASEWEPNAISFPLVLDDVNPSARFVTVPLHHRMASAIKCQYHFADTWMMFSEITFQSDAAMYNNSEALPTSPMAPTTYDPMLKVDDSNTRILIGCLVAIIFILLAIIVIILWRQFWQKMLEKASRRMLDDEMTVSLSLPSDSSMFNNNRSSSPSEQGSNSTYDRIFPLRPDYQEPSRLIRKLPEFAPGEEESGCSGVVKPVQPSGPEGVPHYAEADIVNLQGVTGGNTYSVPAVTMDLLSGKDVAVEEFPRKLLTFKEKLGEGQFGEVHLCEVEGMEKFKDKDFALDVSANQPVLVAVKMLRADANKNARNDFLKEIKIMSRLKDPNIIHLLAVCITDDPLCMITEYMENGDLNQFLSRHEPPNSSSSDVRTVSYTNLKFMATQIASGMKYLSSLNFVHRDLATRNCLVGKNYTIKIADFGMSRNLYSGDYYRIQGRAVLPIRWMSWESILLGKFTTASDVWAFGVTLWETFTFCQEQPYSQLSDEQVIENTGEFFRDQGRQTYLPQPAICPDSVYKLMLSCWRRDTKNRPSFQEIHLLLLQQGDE

[16] = target: T4, Discoidin domain-containing receptor 2 (Homo sapiens); settings: at 10 µM
[17] = target: T5, Myotonin-protein kinase (Homo sapiens) (UniProt Q09013); settings: at 1 µM
T5 sequence (whole entry): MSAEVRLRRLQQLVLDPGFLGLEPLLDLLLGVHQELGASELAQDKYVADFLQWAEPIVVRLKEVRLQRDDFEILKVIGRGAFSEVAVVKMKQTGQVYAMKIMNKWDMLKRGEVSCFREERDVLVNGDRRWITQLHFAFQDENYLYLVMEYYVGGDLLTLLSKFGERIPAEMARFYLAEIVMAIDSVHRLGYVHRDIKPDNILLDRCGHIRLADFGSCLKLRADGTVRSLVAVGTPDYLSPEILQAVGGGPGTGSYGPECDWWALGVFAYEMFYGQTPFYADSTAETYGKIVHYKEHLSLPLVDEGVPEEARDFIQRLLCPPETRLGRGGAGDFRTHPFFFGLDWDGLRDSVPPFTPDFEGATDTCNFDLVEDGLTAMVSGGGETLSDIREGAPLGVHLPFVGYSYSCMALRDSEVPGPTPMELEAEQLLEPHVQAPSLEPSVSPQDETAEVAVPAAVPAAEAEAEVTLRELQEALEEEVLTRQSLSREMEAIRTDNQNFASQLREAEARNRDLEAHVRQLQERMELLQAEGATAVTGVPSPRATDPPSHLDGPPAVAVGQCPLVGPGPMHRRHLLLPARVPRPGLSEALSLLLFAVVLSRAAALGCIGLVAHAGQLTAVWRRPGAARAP

[18] = target: T5, Myotonin-protein kinase (Homo sapiens); settings: at 10 µM
[19] = target: T1, Calcium/calmodulin-dependent protein kinase type IV (Homo sapiens); settings: at 1 µM

Sequence of Calcium/calmodulin-dependent protein kinase type II subunit beta (Homo sapiens) (Q13554 whole entry, the tested form may be a part): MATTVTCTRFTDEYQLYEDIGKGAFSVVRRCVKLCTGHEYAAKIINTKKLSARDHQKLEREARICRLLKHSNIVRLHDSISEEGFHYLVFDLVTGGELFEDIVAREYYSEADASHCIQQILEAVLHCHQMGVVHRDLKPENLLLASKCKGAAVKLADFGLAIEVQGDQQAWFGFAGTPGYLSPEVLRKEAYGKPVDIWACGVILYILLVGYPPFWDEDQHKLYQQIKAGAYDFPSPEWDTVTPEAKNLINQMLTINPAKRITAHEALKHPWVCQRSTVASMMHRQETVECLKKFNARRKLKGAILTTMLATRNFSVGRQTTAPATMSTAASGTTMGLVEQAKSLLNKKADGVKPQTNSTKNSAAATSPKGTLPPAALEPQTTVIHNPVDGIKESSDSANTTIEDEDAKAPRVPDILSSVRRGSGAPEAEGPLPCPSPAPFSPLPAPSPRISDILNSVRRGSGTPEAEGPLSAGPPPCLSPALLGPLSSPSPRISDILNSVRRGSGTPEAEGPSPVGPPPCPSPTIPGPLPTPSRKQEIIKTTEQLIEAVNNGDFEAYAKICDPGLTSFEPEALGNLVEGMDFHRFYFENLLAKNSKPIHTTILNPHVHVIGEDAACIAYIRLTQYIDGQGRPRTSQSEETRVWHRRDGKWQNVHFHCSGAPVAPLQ
Sequence of Calcium/calmodulin-dependent protein kinase type II subunit delta (Homo sapiens) (Q13557 whole entry): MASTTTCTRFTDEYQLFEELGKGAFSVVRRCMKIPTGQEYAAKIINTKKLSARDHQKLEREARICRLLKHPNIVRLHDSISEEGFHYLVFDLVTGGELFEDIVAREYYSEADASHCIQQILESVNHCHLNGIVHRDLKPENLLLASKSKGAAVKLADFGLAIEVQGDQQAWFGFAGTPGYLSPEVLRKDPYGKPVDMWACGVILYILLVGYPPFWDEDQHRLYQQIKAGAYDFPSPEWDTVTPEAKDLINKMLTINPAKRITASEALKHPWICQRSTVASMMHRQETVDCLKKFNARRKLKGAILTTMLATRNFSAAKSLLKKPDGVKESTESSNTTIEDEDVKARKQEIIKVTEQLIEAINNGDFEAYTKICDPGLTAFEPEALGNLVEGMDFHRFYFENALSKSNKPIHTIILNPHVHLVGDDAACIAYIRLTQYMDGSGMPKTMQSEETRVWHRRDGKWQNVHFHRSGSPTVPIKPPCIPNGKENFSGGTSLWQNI
Sequence of Calcium/calmodulin-dependent protein kinase type 1 (Homo sapiens) (Q14012 whole entry, looked up): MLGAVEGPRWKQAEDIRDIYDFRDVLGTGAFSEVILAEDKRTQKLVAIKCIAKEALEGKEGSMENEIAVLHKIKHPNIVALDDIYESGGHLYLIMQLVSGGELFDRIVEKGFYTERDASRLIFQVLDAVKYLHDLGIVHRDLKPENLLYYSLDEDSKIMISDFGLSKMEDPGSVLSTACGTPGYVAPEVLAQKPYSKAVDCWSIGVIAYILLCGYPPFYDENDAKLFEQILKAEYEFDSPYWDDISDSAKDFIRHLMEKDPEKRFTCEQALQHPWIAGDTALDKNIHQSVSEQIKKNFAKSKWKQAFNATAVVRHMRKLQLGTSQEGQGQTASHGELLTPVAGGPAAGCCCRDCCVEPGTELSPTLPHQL
Sequence of Death-associated protein kinase 2 (Homo sapiens) (Q9UIK4 whole entry, looked up): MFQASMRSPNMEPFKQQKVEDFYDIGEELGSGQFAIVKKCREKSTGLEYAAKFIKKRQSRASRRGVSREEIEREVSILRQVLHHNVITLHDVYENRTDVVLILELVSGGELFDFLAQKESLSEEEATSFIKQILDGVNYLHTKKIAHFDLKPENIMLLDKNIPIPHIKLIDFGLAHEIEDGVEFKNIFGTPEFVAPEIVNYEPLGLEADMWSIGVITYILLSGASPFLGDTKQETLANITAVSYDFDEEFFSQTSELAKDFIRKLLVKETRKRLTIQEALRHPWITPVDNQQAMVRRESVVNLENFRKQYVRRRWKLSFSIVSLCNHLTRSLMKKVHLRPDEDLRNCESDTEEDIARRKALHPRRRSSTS
Sequence of Death-associated protein kinase 1 (Homo sapiens) (P53355 whole entry, looked up): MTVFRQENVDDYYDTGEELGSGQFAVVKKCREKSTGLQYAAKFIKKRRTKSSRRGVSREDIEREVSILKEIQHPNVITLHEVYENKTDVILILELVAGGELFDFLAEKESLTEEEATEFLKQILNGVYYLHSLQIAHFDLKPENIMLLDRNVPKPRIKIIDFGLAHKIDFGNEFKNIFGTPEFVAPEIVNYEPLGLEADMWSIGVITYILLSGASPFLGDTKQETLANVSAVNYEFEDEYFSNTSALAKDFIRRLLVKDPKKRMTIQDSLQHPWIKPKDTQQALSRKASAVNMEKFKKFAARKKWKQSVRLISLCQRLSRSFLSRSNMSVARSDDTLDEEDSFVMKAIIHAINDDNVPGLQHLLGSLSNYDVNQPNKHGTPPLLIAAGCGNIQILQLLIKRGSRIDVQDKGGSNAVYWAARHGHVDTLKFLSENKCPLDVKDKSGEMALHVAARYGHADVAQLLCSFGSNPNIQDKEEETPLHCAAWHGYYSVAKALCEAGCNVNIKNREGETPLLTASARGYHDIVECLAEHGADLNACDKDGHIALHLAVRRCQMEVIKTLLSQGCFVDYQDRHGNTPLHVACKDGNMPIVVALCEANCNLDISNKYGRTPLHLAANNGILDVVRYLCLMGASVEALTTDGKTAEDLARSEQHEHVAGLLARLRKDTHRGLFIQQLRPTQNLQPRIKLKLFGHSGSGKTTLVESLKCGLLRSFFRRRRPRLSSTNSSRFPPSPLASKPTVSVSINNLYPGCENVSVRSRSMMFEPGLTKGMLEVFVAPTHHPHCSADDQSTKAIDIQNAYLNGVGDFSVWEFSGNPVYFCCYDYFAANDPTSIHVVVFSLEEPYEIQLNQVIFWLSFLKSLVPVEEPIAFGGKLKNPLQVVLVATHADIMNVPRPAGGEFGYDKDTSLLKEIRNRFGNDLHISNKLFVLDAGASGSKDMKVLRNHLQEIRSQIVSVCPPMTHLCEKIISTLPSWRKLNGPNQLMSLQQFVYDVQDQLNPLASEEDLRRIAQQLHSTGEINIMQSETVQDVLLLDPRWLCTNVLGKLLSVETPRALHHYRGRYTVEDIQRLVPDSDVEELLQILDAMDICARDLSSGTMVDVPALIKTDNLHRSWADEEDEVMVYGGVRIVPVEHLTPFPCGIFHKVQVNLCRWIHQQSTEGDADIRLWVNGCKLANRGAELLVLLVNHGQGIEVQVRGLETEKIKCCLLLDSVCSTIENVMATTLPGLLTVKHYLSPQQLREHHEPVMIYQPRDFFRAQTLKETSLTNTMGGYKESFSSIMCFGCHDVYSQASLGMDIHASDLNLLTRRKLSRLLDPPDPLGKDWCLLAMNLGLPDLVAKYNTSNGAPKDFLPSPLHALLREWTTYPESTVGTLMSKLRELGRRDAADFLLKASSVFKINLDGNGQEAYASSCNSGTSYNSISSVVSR
Sequence of Calcium/calmodulin-dependent protein kinase type II subunit gamma (Homo sapiens) (Q13555 whole entry): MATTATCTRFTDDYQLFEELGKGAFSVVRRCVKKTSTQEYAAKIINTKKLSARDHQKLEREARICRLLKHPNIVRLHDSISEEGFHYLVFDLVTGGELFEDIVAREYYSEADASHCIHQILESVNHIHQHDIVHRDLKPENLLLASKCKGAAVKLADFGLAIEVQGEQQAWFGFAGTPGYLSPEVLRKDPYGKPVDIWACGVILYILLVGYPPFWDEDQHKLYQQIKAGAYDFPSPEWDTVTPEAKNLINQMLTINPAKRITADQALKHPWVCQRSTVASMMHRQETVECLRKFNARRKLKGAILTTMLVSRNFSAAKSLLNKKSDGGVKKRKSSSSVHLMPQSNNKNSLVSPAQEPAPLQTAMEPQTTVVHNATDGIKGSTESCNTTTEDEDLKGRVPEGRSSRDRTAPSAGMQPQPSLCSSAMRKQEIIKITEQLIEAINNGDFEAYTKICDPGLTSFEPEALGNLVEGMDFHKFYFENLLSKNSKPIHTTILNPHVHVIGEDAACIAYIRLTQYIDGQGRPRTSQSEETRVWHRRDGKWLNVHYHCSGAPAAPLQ

## Nc1nc(Nc2ccc(S(N)(=O)=O)cc2)nn1C(=O)c1c(F)cccc1F
[1]
  residual activity: 60%
[2]
  residual activity: 43%
[3]
  residual activity: 73%
[4]
  residual activity: 19%
[5]
  residual activity: 75%
[6]
  residual activity: 31%
[7]
  residual activity: 64%
[8]
  residual activity: 96%
[9]
  residual activity: 97%
[10]
  residual activity: 77%
[11]
  residual activity: 68%
[12]
  residual activity: 25%
[13]
  residual activity: 77%

## CCCCc1c(-c2ccc(O)cc2)[nH]c2nccnc12
[1]
  residual activity: 71%
[14]
  residual activity: 77%
[2]
  residual activity: 51%
[5]
  residual activity: 62%
[6]
  residual activity: 22%
[9]
  residual activity: 89%
[10]
  residual activity: 96%
[15]
  residual activity: 71%
[16]
  residual activity: 36%
[13]
  residual activity: 77%

## CCCC(=O)Oc1ccc2[nH]c(C(=O)c3cc4ccccc4[nH]3)cc2c1
[1]
  residual activity: 89%
[14]
  residual activity: 86%
[2]
  residual activity: 85%
[3]
  residual activity: 99%
[4]
  residual activity: 102%
[6]
  residual activity: 83%
[7]
  residual activity: 53%
[8]
  residual activity: 68%
[9]
  residual activity: 95%
[10]
  residual activity: 104%
[11]
  residual activity: 82%
[12]
  residual activity: 93%
[16]
  residual activity: 101%
[17]
  residual activity: 132%
[18]
  residual activity: 133%

## N#Cc1c(NC(=O)c2cccc3ccccc23)sc2c1CCCC2
[14]
  residual activity: 94%
[2]
  residual activity: 81%
[4]
  residual activity: 97%
[6]
  residual activity: 88%
[7]
  residual activity: 87%
[8]
  residual activity: 81%
[9]
  residual activity: 93%
[12]
  residual activity: 77%
[17]
  residual activity: 100%
[18]
  residual activity: 91%
[13]
  residual activity: 77%

## COc1ccc(CNC(=O)Nc2ncc([N+](=O)[O-])s2)cc1
[1]
  residual activity: 72%
[9]
  residual activity: 102%
[10]
  residual activity: 104%
[17]
  residual activity: 100%
[18]
  residual activity: 80%

## O=C1NC(=O)C(c2c[nH]c3ccccc23)=C1c1c[nH]c2ccccc12
[1]
  residual activity: 57%
[14]
  residual activity: 68%
[2]
  residual activity: 13%
[3]
  residual activity: 40%
[4]
  residual activity: 4%
[5]
  residual activity: 28%
[6]
  residual activity: 4%
[19]
  residual activity: 100%
[7]
  residual activity: 54%
[10]
  residual activity: 58%
[13]
  residual activity: 67%

## Cc1cc(C)c(/C=C2\C(=O)Nc3ccccc32)[nH]1
[3]
  residual activity: 32%
[4]
  residual activity: -1%
[5]
  residual activity: 38%
[6]
  residual activity: 9%
[19]
  residual activity: 104%
[7]
  residual activity: 60%
[13]
  residual activity: 26%

## CN([C@@H](Cc1ccc(OS(=O)(=O)c2cccc3cnccc23)cc1)C(=O)N1CCN(c2ccccc2)CC1)S(=O)(=O)c1cccc2cnccc12
[14]
  residual activity: 100%
[2]
  residual activity: 78%
[5]
  residual activity: 99%
[17]
  residual activity: 135%
[18]
  residual activity: 115%
[13]
  residual activity: 117%

## O=C(Nc1nc2ccccc2n1CCN1CCOCC1)c1cccc([N+](=O)[O-])c1
[14]
  residual activity: 83%
[2]
  residual activity: 83%
[4]
  residual activity: 76%
[5]
  residual activity: 103%
[6]
  residual activity: 85%
[19]
  residual activity: 115%
[7]
  residual activity: 53%
[8]
  residual activity: 73%
[15]
  residual activity: 110%
[16]
  residual activity: 112%
[13]
  residual activity: 104%

## CCOc1nc(NC(=O)Cc2cc(OC)ccc2OC)cc(N)c1C#N
[1]
  residual activity: 78%
[11]
  residual activity: 138%
